Assay results as given in PubChem BioAssay (NCATS).
Several values for one entry are separate records, joined by “and”; a condition that tells them apart may be missing. Equal values may be shown once. Results filed as inconclusive are left out. Activity calls are given as the source filed them. Calls come from the whole dose curve; as a rule, active = well fitted inhibition curve with a large enough effect; inconclusive = small, poorly fitted or top-dose-only effect; inactive = flat fitted curve, though single readings scatter.

Experiments:
PC26 = assay: qHTS profiling for inhibitors of Plasmodium falciparum proliferation (AID 504749);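 note: 0% = DMSO vehicle and full inhibition = artemisinin control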; conditions: P. falciparum in erythrocytes, SYBR Green DNA, 72 h; series mostly up to 28.7 µM
Method in brief: (§1)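 Readout was DNA-dye fluorescence from lysed cultures, ex 485/em 535 nm. Parasitized red cells had grown 72 h with compound; data scaled between 0.29 uM artemisinin and DMSO wells and corrected using vehicle-only plates.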

PC49 = assay: as above; conditions: P. falciparum in erythrocytes, SYBR Green DNA, 72 h; series mostly up to 28.7 µM
Method in brief: as §1

SC27B = assay: as above; conditions: P. falciparum in erythrocytes, SYBR Green DNA, 72 h; series mostly up to 28.7 µM
Method in brief: as §1

TAB113 = assay: as above; conditions: P. falciparum in erythrocytes, SYBR Green DNA, 72 h; series mostly up to 28.7 µM
Method in brief: as §1

TAB165 = assay: as above; conditions: P. falciparum in erythrocytes, SYBR Green DNA, 72 h; series mostly up to 28.7 µM
Method in brief: as §1

CRL-7250 = normal cell line; assay: Cytotoxic Profiling of Annotated Libraries Using Quantitative High-Throughput Screening (AID 1296008); conditions: Five cell lines viability, CellTiter-Glo ATP luminescence, 48-72 h; max response: stronger effect = lower value; for max response: % is set by controls: 0 for no effect and ±100 for the full control effect
Method in brief: (§2)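 Cells exposed to compounds for 48 or 72 hr at 37 degrees Celsius. Viability read as ATP-coupled luminescence with CellTiter-Glo after 10 min at room temperature.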

HEK293 = assay: as above; conditions: Five cell lines viability, CellTiter-Glo ATP luminescence, 48-72 h; max response: stronger effect = lower value
Method in brief: as §2

HaCat = assay: as above; conditions: Five cell lines viability, CellTiter-Glo ATP luminescence, 48-72 h; max response: stronger effect = lower value
Method in brief: as §2

TAB109 = assay: qHTS profiling for inhibitors of Plasmodium falciparum proliferation (AID 504749);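 note: 0% = DMSO vehicle and full inhibition = artemisinin control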; conditions: P. falciparum in erythrocytes, SYBR Green DNA, 72 h; series mostly up to 28.7 µM
Method in brief: as §1

W2 = assay: as above; conditions: P. falciparum in erythrocytes, SYBR Green DNA, 72 h; series mostly up to 28.7 µM
Method in brief: as §1
Note: nearly all actives have a fitted effect of over 60% in size.

O=C1c2ccccc2C(=O)C1C(=O)C(c1ccccc1)c1ccccc1
inactive: Potency (PC26) | Potency (PC49) | Potency (SC27B) | Potency (TAB113) | Potency (TAB165) | max response (CRL-7250) 3.94% | outcome (HEK293) | outcome (HaCat)

CN1C(=O)COc2c(C(=O)NC3CN4CCC3CC4)cc(Cl)cc21 (centres undefined)
inactive: Potency (PC26) | Potency (PC49) | Potency (SC27B) | Potency (TAB109) | Potency (TAB113) | Potency (TAB165) | Potency (W2) | max response (CRL-7250) -5.92% | max response (HEK293) -5.69% and -2.96% | max response (HaCat) -0.711% and 2.67%

CCCCCCCCCC(=O)O[C@H]1CC[C@H]2[C@@H]3CCC4=CC(=O)CC[C@@H]4[C@H]3CC[C@]12C
inactive: Potency (PC26) | Potency (PC49) | Potency (SC27B) | Potency (TAB109) | Potency (TAB113) | Potency (TAB165) | outcome (CRL-7250) | max response (HEK293) -2.03% | max response (HaCat) 4.55%

O=c1[nH]c2ccccc2n1C1CCNCC1
inactive: outcome (CRL-7250) | max response (HEK293) -4.64% | max response (HaCat) 3.09%

CN1C(=O)NC(=O)C(C)(C2=CCCCC2)C1=O (centres undefined)
inactive: Potency (PC26) | Potency (PC49) | Potency (SC27B) | Potency (TAB109) | Potency (TAB113) | Potency (TAB165) | Potency (W2) | max response (CRL-7250) -9.98% | outcome (HEK293) | max response (HaCat) -13.8%

NC(=O)CS(=O)C(c1ccccc1)c1ccccc1 (centres undefined)
inactive: Potency (PC26) | Potency (PC49) | Potency (SC27B) | Potency (TAB109) | Potency (TAB113) | Potency (TAB165) | Potency (W2) | max response (CRL-7250) 1.08% | max response (HEK293) 2.52% | max response (HaCat) -6.49%

CN1CCC(O)(c2ccc(F)cc2)C(C(=O)c2ccc(F)cc2)C1 (centres undefined)
inactive: Potency (PC26) | Potency (PC49) | Potency (SC27B) | Potency (TAB109) | Potency (TAB113) | Potency (TAB165) | max response (CRL-7250) -1.09% | max response (HEK293) 3.5% | outcome (HaCat)

CC1(C)C(C=C(Cl)Cl)C1C(=O)OC(C#N)c1cccc(Oc2ccccc2)c1 (centres undefined)
inactive: max response (CRL-7250) 2.32% | max response (HEK293) 2.42% | outcome (HaCat)

C[C@]12Cc3cn[nH]c3C[C@@H]1CC[C@@H]1[C@@H]2CC[C@@]2(C)[C@H]1CC[C@]2(C)O
inactive: max response (CRL-7250) 0.607% | max response (HaCat) 2.06%

COP(=S)(OC)Oc1ccc(S(=O)(=O)N(C)C)cc1
inactive: Potency (PC26) | Potency (PC49) | Potency (SC27B) | Potency (TAB109) | Potency (TAB113) | Potency (TAB165) | Potency (W2) | max response (CRL-7250) 4.64% | max response (HaCat) -5.18%

O=C1OC(CCN2CCCCC2)OC1(c1ccccc1)c1ccccc1 (centres undefined)
inactive: max response (CRL-7250) -20% | max response (HaCat) 4.71%

C[C@]12CC[C@H]3[C@@H](CCC4=CC(=O)CC[C@@H]43)[C@@H]1CC[C@@H]2OC(=O)CCc1ccco1
inactive: max response (CRL-7250) -3% | outcome (HaCat)

C[C@]12CCC(=O)C=C1CC[C@@H]1[C@@H]2CC[C@]2(C)C(=O)CC[C@@H]12
inactive: Potency (PC26) | Potency (PC49) | Potency (SC27B) | Potency (TAB109) | Potency (TAB113) | Potency (TAB165) | Potency (W2) | max response (CRL-7250) -5.91% | max response (HaCat) -13.1%

COc1cc(CC(C)N)cc(OC)c1OC (centres undefined)
inactive: max response (CRL-7250) -18.9% | max response (HaCat) 2.22%

CCN(CC)C(=O)[C@@H]1C=C2c3cccc4[nH]cc(c34)C[C@H]2N(C)C1
inactive: max response (CRL-7250) -10.2% | max response (HaCat) 1.44%

NCCc1ccc(O)cc1
inactive: Potency (PC26) | Potency (PC49) | Potency (SC27B) | Potency (TAB109) | Potency (TAB113) | Potency (TAB165) | Potency (W2) | max response (CRL-7250) -9.28% | max response (HaCat) 1.28%

O=P1(N(CCCl)CCCl)NCCCO1 (centres undefined)
inactive: Potency (PC26) | Potency (PC49) | Potency (SC27B) | Potency (TAB109) | Potency (TAB113) | Potency (TAB165) | Potency (W2) | max response (CRL-7250) -3.83% and -4.06% | max response (HaCat) -5.79% | outcome (HaCat)

CCN[C@@H](C)Cc1ccccc1
inactive: max response (CRL-7250) -24.3% | max response (HaCat) -12.1%

CCC1(c2ccc(N)cc2)CCC(=O)NC1=O (centres undefined)
inactive: max response (CRL-7250) 1.43% and -1.25% | max response (HaCat) 2.56% and -2.32%

CN(C)CCc1c[nH]c2cccc(OP(=O)(O)O)c12
inactive: max response (CRL-7250) -37.9% | max response (HaCat) 4.32%

CCC(C)C(C)(COC(N)=O)COC(N)=O (centres undefined)
inactive: max response (CRL-7250) 1.47% | max response (HaCat) -3.56%

C[C@]12CC[C@H]3[C@@H](CCC4=CC(=O)CC[C@@H]43)[C@@H]1CC[C@@H]2OC(=O)CCC1CCCCC1
inactive: outcome (CRL-7250) | max response (HaCat) 2.69%

COc1cc(OC)c(OC)cc1C=O
inactive: max response (CRL-7250) -7.23% and -7.54% | max response (HaCat) -4.25% | outcome (HaCat)

c1ccc(CN2CCNCC2)cc1
inactive: max response (CRL-7250) 3.96% | outcome (HaCat)

CC(C)C[C@H](CN)CC(=O)O
inactive: max response (CRL-7250) -0.456% | max response (HaCat) -0.0678%

C[C@]12CCC(=O)C=C1CC[C@@H]1[C@@H]2CC[C@@]2(C)[C@H]1CC[C@]2(C)O
inactive: max response (CRL-7250) 2.75% | outcome (HaCat)

CCN[C@H](C)Cc1cccc(C(F)(F)F)c1
inactive: max response (CRL-7250) -0.312% | outcome (HaCat)

CC(Cc1ccccc1)N(C)Cc1ccco1 (centres undefined)
inactive: max response (CRL-7250) -3.65% | outcome (HaCat)

c1ccc2c(c1)sc1ccccc12
inactive: Potency (PC26) | Potency (PC49) | Potency (SC27B) | Potency (TAB109) | Potency (TAB113) | Potency (TAB165) | Potency (W2) | max response (CRL-7250) 2.83% | max response (HaCat) -3.8%

O=C(CCCN1CCC2(CC1)C(=O)NCN2c1ccccc1)c1ccc(F)cc1
inactive: max response (CRL-7250) -1.53% | outcome (HaCat)

Cc1ncsc1CCCl
inactive: Potency (PC26) | Potency (PC49) | Potency (SC27B) | Potency (TAB109) | Potency (TAB113) | Potency (TAB165) | Potency (W2) | max response (CRL-7250) 3.36% | max response (HaCat) -12.7%

CC(Cc1ccccc1)NCCn1cnc2c1c(=O)n(C)c(=O)n2C (centres undefined)
inactive: max response (CRL-7250) 2.38% | outcome (HaCat)

CN1CC[C@]23c4c5ccc(O)c4O[C@H]2[C@@H](O)C=C[C@H]3[C@H]1C5
inactive: max response (CRL-7250) -11.3% | outcome (HaCat)

Clc1cccc(SC2CCNCC2)n1
inactive: Potency (PC26) | Potency (PC49) | Potency (SC27B) | Potency (TAB109) | Potency (TAB113) | Potency (TAB165) | Potency (W2) | max response (CRL-7250) -0.448% | max response (HaCat) -6.24%

CCCN(CCC)C(=O)Cc1c(-c2ccc(Cl)cc2)nc2ccc(Cl)cn12
inactive: max response (CRL-7250) 0.585% | max response (HaCat) -9.95%

CCCOC(=O)c1cncn1C(C)c1ccccc1 (centres undefined)
inactive: max response (CRL-7250) -1.16% | outcome (HaCat)

CC(C(=O)c1ccccc1)N(C)C (centres undefined)
inactive: max response (CRL-7250) 3.38% | outcome (HaCat)

[N-]=[N+]=CC(=O)OC[C@H](N)C(=O)O
inactive: max response (CRL-7250) -7.47% | max response (HaCat) -3.83%

Oc1ccc(Cl)cc1
inactive: Potency (PC26) | Potency (PC49) | Potency (SC27B) | Potency (TAB109) | Potency (TAB113) | Potency (TAB165) | Potency (W2) | max response (CRL-7250) -6.01% | outcome (HaCat)

Nc1ccccc1
inactive: max response (CRL-7250) -1.03% | outcome (HaCat)
